As a reminder, the inhibition is the change of the read-out against control, counted positive when it falls.

Solute carrier family 2, facilitated glucose transporter member 1 (Homo sapiens), sequence (P11166 whole entry): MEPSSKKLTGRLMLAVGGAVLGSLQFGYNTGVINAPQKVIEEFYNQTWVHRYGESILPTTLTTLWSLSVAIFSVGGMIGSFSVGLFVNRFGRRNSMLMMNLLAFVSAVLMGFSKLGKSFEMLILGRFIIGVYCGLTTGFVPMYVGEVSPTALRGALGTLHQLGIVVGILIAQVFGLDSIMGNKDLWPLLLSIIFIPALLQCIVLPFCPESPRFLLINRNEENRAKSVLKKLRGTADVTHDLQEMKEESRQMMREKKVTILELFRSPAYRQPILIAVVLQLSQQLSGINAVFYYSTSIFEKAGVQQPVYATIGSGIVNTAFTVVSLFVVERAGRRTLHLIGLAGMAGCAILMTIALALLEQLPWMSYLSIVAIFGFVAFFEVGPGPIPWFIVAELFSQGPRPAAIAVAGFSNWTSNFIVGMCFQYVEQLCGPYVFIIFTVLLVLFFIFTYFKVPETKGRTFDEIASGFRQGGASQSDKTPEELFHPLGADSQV

The assay has as its target Solute carrier family 2, facilitated glucose transporter member 1 (Homo sapiens) (UniProt P11166). The experiment in a line: ST_JUDE_LEISH: Cytotoxicity at 2uM final concentration against transgenic Leishmania Mexicana promastigotes LmGLUT1 that are glucose transport deficient and complemented with the human glucose transporter GLUT1. Activity is measured by DNA content using SYBR green in vitro. The format is functional.
For `Cc1nnc2c(NC(=O)NC(C)C)cc3cc(-c4ccc(CN5CCCCC5)cc4)ccc3n12`, the inhibition stood at 56%. For `O=C(Nc1cc(Cl)cc(Cl)c1)Nc1ccnc2ccccc12` the value was 2.68%; for `CC1(C)NC(N)=NC(=N)N1OCCSc1ccccc1`, 2.9%. For `CC(C)c1ccc(Nc2nc(NCCc3c[nH]cn3)nc(NCc3ccccc3)n2)cc1` the value was 1.58%; for `S=C(NCCCCCN1CCC(c2c[nH]c3ccccc23)CC1)Nc1ccc(Cl)c(Cl)c1`, 1.88%. To `CNCCCNCc1ccc(-c2ccc(F)c(Cl)c2)o1` belongs 0.54%; to `Cc1nc(NCCCn2ccnc2)cc(-c2cncc(-c3ccc(OC(F)(F)F)cc3)c2)n1`, 5.43%; to `O=C(/C=C/c1ccc(Cl)cc1)NCCCCCN1CCCN(C(=O)Nc2ccc(F)c(Cl)c2)CC1`, 5.5%. In the case of `Cc1cc(N)c2cc(NC(=O)c3cccc(C(=O)Nc4ccc5nc(C)cc(N)c5c4)c3)ccc2n1`, the inhibition is -0.38%. For the compound `Cc1c(Cc2ccc(C(C)C)cc2)cnc2nc(N)nc(N)c12`, the inhibition came out at 1.34%.

With `COc1ccc(CN2CCC(N3CCc4cc(NC(=O)c5cc(C)on5)ccc43)C2)cc1Cl` (stereo not given), the inhibition was -0.2%. Turning to `Cc1nc(-c2cccc(Nc3nccc(NCC(O)c4ccc(C(F)(F)F)cc4)n3)c2)cs1` (stereo not given), the inhibition came to 1.28%. To `CSc1ccc(NC(=O)Nc2cc(C)nc3ccccc23)cc1` belongs 10.3%; to `N#Cc1cc([N+](=O)[O-])ccc1-n1nc(C(N)=O)n(Cc2cccc(F)c2)c1=S`, 11.3%. For `CCN(CC)CCN(Cc1ccc(-c2ccc(C(F)(F)F)cc2)cc1)C(=O)Cn1c(SCc2ccc(F)c(F)c2F)nc(=O)c2c1CCC2` the value was 2.57%; for `O=C(Nc1ccccc1F)N(CCCn1ccnc1)Cc1csc(-c2ccc(CNCc3ccccc3)cc2)n1`, -0.67%.

`COc1ccccc1-c1ccc(C(=O)NCC2CCCN(Cc3cccc(C(F)(F)F)c3)C2)s1` (stereo not given): the inhibition turned out to be 6.82%. For `Cc1nc(C)c(-c2ccc(S(=O)(=O)c3ccc(Cl)cc3)cc2)c(O)c1Br` the value was 4.93%; for `NC(=O)c1ccc(-c2ccc3ccnc(N)c3c2)cc1`, 7.25%; for `CC[C@H]1CN(Cc2cccc(O)c2)CC[C@H]1CCCc1ccnc2ccc(O)cc12`, 4.31%. On to `O=S(=O)(c1cccc(Br)c1)N1CCCCC(c2ccc(C(F)(F)F)cc2)=N1`, for which the inhibition came to 1.84%. For `Cc1cc(OCc2ccccc2)c(OCc2ccccc2)cc1C(O)CN(C)Cc1ccccc1` (stereo not given) the value was 0.44%. In the case of `CS(=O)(=O)Cc1ccc(Nc2nccc(-c3c(-c4cccc(NC(=O)C5CCCCC5)c4)nn4ncccc34)n2)cc1`, the inhibition worked out at 3.22%. For `CC(C)N1CCC(N(Cc2ccc(-c3ccc(C(F)(F)F)cc3)cc2)C(=O)Cn2c(CCc3cccc(F)c3F)cc(=O)c3cn(C)nc32)CC1`, the inhibition amounted to 10.3%. For `C/C(=C\C(=O)NC1CC1)c1ccccc1OCc1ccccc1` the value was 0.29%. To `COc1ccc2nccc([C@@H](O)CN3CCC(NC(=O)C(c4cc5ccccc5o4)N4CCN(c5ccccc5OC)CC4)CC3)c2c1` (stereo not given in full) belongs 1.2%; to `O=C(CCOc1ccccc1)NCC1CCCO1` (stereo not given), 1.87%; to `O=S(=O)(NCCN1CCCC1)c1ccc(-c2cccc(CNC3Cc4ccccc4C3)c2)cc1F`, 7.61%. In the case of `COc1ccc2nccc(NC(=O)C3(O)CCC(NCc4ccc5c(c4)NCCS5)CC3)c2n1` (stereo not given), the inhibition amounted to 15%. For `Cc1cccc(C(=O)Nc2ccnc(N3CCC(N(C)Cc4cccc(C#N)c4)CC3)c2)c1` the value was 4.5%. To `CC[C@H]1CN2CCc3c([nH]c4ccccc34)[C@@H]2C[C@@H]1CC1c2cc(OC)c(OC)cc2CCN1C` (stereo not given in full) belongs 9.81%; to `c1ccc(-c2cc(NCCCCNc3cc(-c4ccccc4)nc4ccccc34)c3ccccc3n2)cc1`, 6.88%; to `O=C(Nc1cccc(-c2cc(-c3c(Cl)cccc3Cl)no2)c1)c1cncc(-c2cccs2)c1`, 16%.

As for `FC(F)(F)c1ccc2[nH]c(-c3ccc(-c4cccc(CNCCc5ccncc5)c4)s3)nc2c1`, the inhibition amounted to 0.52%. Take `Cc1sc(N2CCN(C)CC2)nc1C(=O)Nc1ccc(F)cc1C(F)(F)F`: the inhibition is 4.38%. `COc1ccc(/C=C/C(=O)NCCCCCN2CCC(c3c[nH]c4ccccc34)CC2)cc1O`: the inhibition came out at 12.1%. Turning to `COCCNc1nc(N2CCC(CNC(=O)c3ccc(-c4ccc(C(=O)N(C)C)cc4C)cc3)CC2)nc2cc(OC)c(OC)cc12`, the inhibition is -0.42%. For the compound `COc1ccccc1N=C1SC(=Cc2cn(CC(=O)N3CCCc4ccccc43)c3ccccc23)C(=O)N1C1CCCCC1`, the inhibition amounted to 2.84%. For `Fc1ccc2[nH]c(-c3ccc(-c4ccc(CN5CCN(CCN6CCOCC6)CC5)cc4)s3)nc2c1` the value was 6.46%. For `O=C(NCCCCN1CCC(c2ccc3ccccc3c2)CC1)c1ccc(NC(=O)c2ccc(Cl)cc2)cc1` the value was 2.27%.

The values are drawn from ChEMBL document CHEMBL3433997, “St. Jude Leishmania screening dataset” (2016).
